Among the test systems are SK-MEL-2 melanoma; SN12C renal; UO-31 renal; TK-10 renal; ACHN renal; CAKI-1 renal; CCRF-CEM leukemia; MOLT-4 leukemia; A498 renal.
Common to all, as to assay: NCI-60 one-dose screen, 48 h (100 = growth as untreated, 0 = no growth, -100 = all killed)
Common to all, as to conditions: 10 µM unless noted

SMILES strings stand for the structures. The panel holds about 83,000 compounds, 20% with a hit somewhere; the sample as a whole holds those more often.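 Single-concentration screen, 48 h exposure, 96-well plates. Endpoint: percent growth. Below 10 = active.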 Unmarked numbers belong to inactive results. Activity calls are given as the source filed them.

As for `N=C1C=C(N)C(=O)c2ccccc21`, the growth with SK-MEL-2 melanoma was -53.6% (active); with SN12C renal, -66.9% (active); in the test with UO-31 renal, -86.3% (active); with TK-10 renal, -67.5% (active); with ACHN renal it was -81.6% (active); in the test with CAKI-1 renal, -47.7% (active). Besides, the growth is 3.15% (active) in the test on CCRF-CEM leukemia and -25% (active) in the test on MOLT-4 leukemia.
For `CCCCC(C=O)(C=C=C(C)C)CC` (stereo unspecified), the growth in the test on SK-MEL-2 melanoma was 111%; in the test on SN12C renal it was 102%; in the test with UO-31 renal, 93.4%; in the test on TK-10 renal, 104%; in the test on ACHN renal, 99.3%; in the test with CAKI-1 renal, 98.2%. Moreover, the growth is 82% in the test with A498 renal, 88.5% in the test with CCRF-CEM leukemia and 97% with MOLT-4 leukemia.
For `Cc1cc(C)c(C#N)c(Sc2nc(C)c([N+](=O)[O-])c(C)c2C#N)n1`, the growth in the test on SK-MEL-2 melanoma is 69.4%; in the test with UO-31 renal, 39.3%; in the test on TK-10 renal it was 75.2%; in the test with ACHN renal, 39.3%; in the test with CAKI-1 renal, 0.956% (active); with A498 renal, 110%. In the test on MOLT-4 leukemia, the growth is 39.7%.
In the case of `Nc1ccc(Oc2ccccc2)c(Cl)c1`, the growth in the test with SK-MEL-2 melanoma is 105%; in the test on SN12C renal, 107%; with UO-31 renal, 72.1%; in the test on TK-10 renal, 96.1%; in the test on ACHN renal, 101%; in the test on CAKI-1 renal it was 100%. Besides, the values for the growth with A498 renal, with CCRF-CEM leukemia and in the test on MOLT-4 leukemia were 57.5%, 102% and 97.9%, respectively.
For `Oc1c(Cl)cc(Cl)cc1C(c1cc(Cl)cc(Cl)c1O)C(Cl)(Cl)Cl`, the growth in the test with SK-MEL-2 melanoma was -33.9% (active); with SN12C renal, 0.98% (active); in the test with UO-31 renal, -21.4% (active); in the test on TK-10 renal it was 13%; in the test on ACHN renal it was -19.7% (active); with A498 renal it was -26.6% (active). In addition, the values for the growth in the test on CCRF-CEM leukemia and with MOLT-4 leukemia were 8.74% (active) and 3.86% (active), respectively.
For `O=[N+]([O-])c1ccc(C2N(Cc3ccc(Cl)cc3)CCN2Cc2ccc(Cl)cc2)cc1`, the growth in the test with SK-MEL-2 melanoma is 101%; in the test on UO-31 renal, 48.5%; in the test with TK-10 renal, 80.5%; in the test with ACHN renal, 81.6%; in the test on CAKI-1 renal, 72.7%; with A498 renal, 88.4%. Moreover, the growth in the test with CCRF-CEM leukemia is 83.5%; in the test on MOLT-4 leukemia, 80.3%.
For the compound `Oc1c(C(Nc2ccccc2)c2ccccc2)ccc2cccnc12` (stereo unspecified), the growth with SK-MEL-2 melanoma is 48%; in the test on UO-31 renal it was 36.9%; in the test on TK-10 renal, 49.4%; in the test on ACHN renal, 42.9%; in the test on CAKI-1 renal, 29.1%; in the test with A498 renal, 78.7%. Further, the growth with CCRF-CEM leukemia is 17.7%; in the test with MOLT-4 leukemia it was 21.2%.
For the compound `CC(C)c1ccc(Nc2n[nH]c(=S)s2)cc1`, the growth in the test on SK-MEL-2 melanoma is 111%; in the test with SN12C renal, 98.2%; in the test on UO-31 renal, 83.7%; in the test with TK-10 renal, 93.1%; with ACHN renal it was 106%; with CAKI-1 renal it was 114%. For the same compound, the growth is 94.6% with A498 renal and 97.6% in the test on MOLT-4 leukemia.
Turning to `Oc1ccc(Br)cc1Sc1cc(Br)ccc1O`, the growth with SK-MEL-2 melanoma is 54.4%; with SN12C renal it was 23.9%; in the test on UO-31 renal, 32.9%; with TK-10 renal it was 115%; in the test on ACHN renal it was 47.8%; in the test on CAKI-1 renal it was 99.7%. In addition, the growth with CCRF-CEM leukemia was 34.3%; in the test with MOLT-4 leukemia it was 40.4%.
Consider `COc1cc2c(c(OC)c1OC)-c1ccc(NCc3ccccc3)c(=O)cc1[C@@H](NC(C)=O)CC2`, for which the growth in the test on SK-MEL-2 melanoma is 19.2%; in the test with SN12C renal it was 20.3%; in the test on UO-31 renal, 34.4%; in the test on TK-10 renal it was 26%; in the test on ACHN renal, 28.8%; with CAKI-1 renal it was 28.8%. Further, the growth is -17.3% (active) in the test on A498 renal, 10.1% in the test on CCRF-CEM leukemia and 3.29% (active) with MOLT-4 leukemia.
On to `Oc1ccc2c(c1)CCc1ccccc1-2`, for which the growth is 115% in the test with SK-MEL-2 melanoma; 90.3% with UO-31 renal; 100% with TK-10 renal; 109% in the test with ACHN renal; 101% with CAKI-1 renal; 68.6% with A498 renal. Moreover, the growth with CCRF-CEM leukemia is 97.3%; in the test on MOLT-4 leukemia it was 103%.
For `CCN(CC)CCNC(Cc1ccccc1)c1ccc(OCc2ccccc2)cc1` (stereo unspecified), the growth is 97% with SK-MEL-2 melanoma; 73.2% in the test with SN12C renal; 41% in the test on UO-31 renal; 64% in the test on TK-10 renal; 61.4% in the test on ACHN renal; 85.2% in the test with CAKI-1 renal. The figures for the growth with A498 renal, in the test on CCRF-CEM leukemia and in the test on MOLT-4 leukemia were 49.8%, 51.4% and 57.4%, respectively.
Take `CC(O)C(O)C(O)C(O)C(O)C(=O)NNc1ccccc1` (stereo unspecified): the growth in the test on SK-MEL-2 melanoma was 106%; with UO-31 renal, 70.6%; in the test on TK-10 renal, 110%; in the test with ACHN renal, 67%; in the test with CAKI-1 renal, 77.1%; in the test on A498 renal, 69.7%. Also, the values for the growth in the test on CCRF-CEM leukemia and with MOLT-4 leukemia were 59.6% and 101%, respectively.
Take `COC(=O)[C@]1(C)CCC[C@]2(C)c3ccc(C(C)C)cc3C(=O)[C@@H](Br)[C@@H]12`: the growth in the test on SK-MEL-2 melanoma was 103%; in the test on SN12C renal it was 96.1%; in the test with UO-31 renal, 69.5%; with TK-10 renal, 102%; in the test with ACHN renal, 92.6%; with CAKI-1 renal, 89%. Also, the growth was 109% in the test with A498 renal, 70.9% in the test on CCRF-CEM leukemia and 60.1% in the test with MOLT-4 leukemia.

The values are drawn from PubChem BioAssay (NCI).
